34 compounds from PubChem BioAssay AID493203 (National Center for Advancing Translational Sciences (NCATS), 2011) can be followed below.

The structures appear in SMILES notation. Results filed as inconclusive are left out. Active and inactive are the calls of the source. Calls come from the whole dose curve; as a rule, active = well fitted activation curve with a large enough effect; inconclusive = small, poorly fitted or top-dose-only effect; inactive = flat fitted curve, though single readings scatter.
Potency is the fitted concentration of half-maximal effect.

The test is described as follows: qHTS Assay for NPC1 Promoter Activators: Initial hit validation from the primary screen.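 For activity, positive = activation: reporter driven by the mutant form of the NPC1 promoter; % of control where 0% means no effect.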 The settings on record: Huh7 NPC1 promoter-luciferase reporter, luminescence, 24 h; series mostly up to 46.1 µM; activity, positive = activation: at the top concentration. Put shortly:
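Huh7 cells stably carrying NPC1 promoter-luciferase, 1500 cells per well in OP-MEM I with 10% FBS; compounds added after 2 hours and incubated 24 hours at 37C. Luminescence read 10 minutes after Amplite luciferase reagent.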
In general terms: In qHTS, concentration-response curves come from the screen itself.
Regarding `O=C(C1COc2ccccc2O1)N1CCN(S(=O)(=O)c2ccccc2)CC1` (centres undefined), the “activity, positive = activation” value was -2.48% (inactive).

Take `COc1ccc(C(c2nnnn2CCc2ccccc2)N2CCN(C3CCCC3)CC2)cc1` (centres undefined): the “activity, positive = activation” value was 3.38% (inactive).

`O=C(O)CSc1nnc(-c2ccncc2)n1CCc1ccccc1`: the “activity, positive = activation” value is 6.07% (inactive).

On to `CCOC(=O)C1(Cc2cccc(Cl)c2)CCCN(C(=O)CCSC)C1` (centres undefined), for which the “activity, positive = activation” value is 10.7% (inactive).

Turning to `COc1cccc(CNC(=O)CN(c2cc(C)cc(C)c2)S(=O)(=O)c2c(C)noc2C)c1`, the “activity, positive = activation” value was -4.87% (inactive).

On to `O=C(c1cccc(Oc2ccc([N+](=O)[O-])cc2)c1)N1CCOCC1`, for which the “activity, positive = activation” value was -1.18% (inactive).

As to `CCOC(=O)c1csc(COc2ccc(OC)cc2)n1`, the Potency was 0.705 µM (active).

Regarding `O=C(CCNC(=O)c1ccc(Br)o1)NCc1ccc(Cl)cc1`, the “activity, positive = activation” value was -0.949% (inactive).

On to `CCC(=O)Nc1cc(-c2cc3ccccc3oc2=O)ccc1OC`, for which the Potency is 1.12 µM (active).

`CCOc1cc(C2C(C#N)=C(N)Oc3n[nH]c(C)c32)ccc1OCCN1CCOCC1` (centres undefined): the “activity, positive = activation” value was -5.42% (inactive).

Take `O=C(NCC1CCCO1)C(c1ccc(F)cc1)N(Cc1ccc2c(c1)OCO2)C(=O)c1ccc(CN2CCOCC2)o1` (centres undefined): the “activity, positive = activation” value is 3.75% (inactive).

With `CCCCc1cc(=O)oc2cc(OCC(=O)N3CCOCC3)ccc12`, the “activity, positive = activation” value is 5.92% (inactive).

`Cn1c(CCN2CCN(c3ccccc3)CC2)nc2cc(NC(=O)c3ccco3)ccc21`: the “activity, positive = activation” value is 7.93% (inactive).

As for `Cc1cccc(C)c1NC(=O)Nc1cccs1`, the “activity, positive = activation” value was -6.67% (inactive).

Turning to `COc1ccc(S(=O)(=O)N2CCCC(C(=O)NCc3ccncc3)C2)cc1Cl` (centres undefined), the “activity, positive = activation” value is 5.51% (inactive).

Regarding `CCCOP(=O)(c1ccc(N(C)C)cc1)C(O)c1cccnc1` (centres undefined), the “activity, positive = activation” value was 0.546% (inactive).

Regarding `COc1ccc(NC(=O)CSc2ccc([N+](=O)[O-])cc2)cc1S(=O)(=O)N1CCOCC1`, the “activity, positive = activation” value is -1.44% (inactive).

Regarding `Cc1nc(-c2ccccn2)sc1C(=O)Nc1ccc(F)cc1F`, the Potency was 15.8 µM (active).

Regarding `Fc1ccc(-c2nc3nc4ccccc4nc3n2Cc2ccco2)cc1`, the “activity, positive = activation” value was 8.2% (inactive).

As for `COc1ccc(OC)c(S(=O)(=O)N2CCN3CCCC3C2)c1` (centres undefined), the “activity, positive = activation” value was -2.34% (inactive).

`COc1cccc(C(C(=O)NC2CCCC2)N(CCC(C)C)C(=O)CCC(=O)Nc2cc(C)on2)c1` (centres undefined): the “activity, positive = activation” value is -13.5% (inactive).

Consider `Cc1ccc(C(=O)NCc2ccc3c(c2)OCO3)cc1C`, for which the Potency is 31.5 µM (active).

As to `C=CCc1ccc(OCCOCCNCCOC)c(OC)c1`, the “activity, positive = activation” value was -3.58% (inactive).

Consider `COCCNC(=O)Cn1nc(-c2ccccc2)c2ccccc2c1=O`, for which the “activity, positive = activation” value was -1.52% (inactive).

`O=C(NNC(=O)C1COc2ccccc2O1)c1ccccc1O` (centres undefined): the “activity, positive = activation” value was 5.4% (inactive).

Turning to `S=C1NCN(CCc2ccccc2)CN1Cc1ccccc1`, the “activity, positive = activation” value was 1.9% (inactive).

As for `CCC(=O)N1c2ccccc2NC2=C(C(=O)CCC2)C1c1ccc(N(C)C)cc1` (centres undefined), the “activity, positive = activation” value was -2.04% (inactive).

Consider `CC(=O)Nc1ccc(-c2csc(Nc3ncccn3)n2)cc1`, for which the Potency was 0.499 µM (active).

Consider `CN(C)/C=N/c1c(C#N)cnn1-c1nc2ccccc2s1`, for which the “activity, positive = activation” value is 20% (inactive).

For the compound `CC(=O)NC(CCCN1C(=O)c2ccccc2C1=O)c1nnn(C)n1` (centres undefined), the “activity, positive = activation” value is 0.69% (inactive).

`CC(Sc1ncnc2c1cnn2-c1ccccc1)C(=O)Nc1ccc(N2CCOCC2)cc1` (centres undefined): the “activity, positive = activation” value was 5.76% (inactive).

Take `CC(C)C(NC(=O)c1ccc([N+](=O)[O-])cc1Cl)C(=O)N1CCCC1` (centres undefined): the “activity, positive = activation” value is 3.15% (inactive).

As for `O=C(N/N=C/c1ccc(-c2ccc(Br)cc2)o1)c1ccc2c(c1)OCO2`, the “activity, positive = activation” value is 14.3% (inactive).

With `CC1CN(C(=O)c2ccncc2)CC(C)O1` (centres undefined), the “activity, positive = activation” value was -2.47% (inactive).
